From PubChem BioAssay AID624115 (Johns Hopkins Ion Channel Center, 2012)
Out of some 4,000 compounds screened, about 350 (8.8%) were called active.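 The calls were made as follows: active = calcium fluorescence ratio at least three times the spread of buffer wells, meaning a non-specific response in parental cells; inactive = the rest.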 Only a sample is shown.

Experiment: calcium response in parental HEK293 cells, primary screen, counter-screen for MrgX1 agonist project, cell-based, Fluo-4 calcium flux, duplicate, agonist mode (AID 624115)
Details: parental HEK293, Fluo-4 calcium fluorescence (FDSS), at 10 µM; hits give high values

Structure (SMILES)	fluorescence ratio F(max-min)/F0
O=C(O)CSC(NC(=O)c1cccnc1)(C(F)(F)F)C(F)(F)F	inactive
COC(=O)c1ccc(COC(=O)C2CCN(S(=O)(=O)c3c(Cl)cccc3Cl)CC2)o1	inactive
Cc1cc(Nc2cc(N3CCN(C)CC3)nc(Sc3ccc(NC(=O)C4CC4)cc3)n2)n[nH]1	inactive
CCN(CC)c1ccc(C2C3CCCCC3(O)CCN2CC(=O)Nc2ccccc2)cc1 (configuration not stated)	inactive
CCc1ccc2nc3sc(C(=O)Nc4nnc(CC)s4)c(N)c3cc2c1	47 (active)
Cc1[nH][nH]c(=O)c1C(c1ccc(-c2ccc(Cl)cc2)o1)c1c(C)[nH][nH]c1=O	48.2 (active)
Cc1cccc(-n2c(Cc3cc(=O)[nH]c(=O)[nH]3)nnc2SC(C)C)c1	inactive
O=C(c1cccc(S(=O)(=O)Nc2ccccc2Cl)c1)N1CCN(C(=O)c2ccco2)CC1	inactive
COc1ccc(OC)c(C(=O)c2ccc(Cl)cc2)c1	inactive
COc1ccc(C(=O)NC(=S)NC2CCCCC2)cc1	inactive
CC(Oc1ccc(F)cc1)C(=O)Nc1ccccc1C(=O)NC1CC1 (configuration not stated)	inactive
COC(=O)Cc1cc(=O)n(-c2nc3ccccc3s2)[nH]1	inactive
COCCNC(=O)Nc1ccc2nc(-c3ccco3)c(-c3ccco3)nc2c1	49.8 (active)
COc1ccccc1Oc1nc(-c2cccnc2)nc2ccccc12	inactive
CC1(C(=O)O)CCC(C(=O)Nc2ccc(Cl)c(Cl)c2)C1(C)C (configuration not stated)	47.3 (active)
C=CCOc1cccc(C2C(C(=O)c3ccc(C)o3)=C(O)C(=O)N2c2nnc(C)s2)c1 (configuration not stated)	inactive
O=C(c1cccs1)C1C(c2ccc(Br)cc2)NC(=S)NC1(O)C(F)(F)F (configuration not stated)	inactive
Cc1cc(Br)ccc1NC(=O)c1cnc(N2CCN(c3ccccn3)CC2)c2ccccc12	inactive
Cc1ccc(C(=O)COC(=O)CCN2C(=O)C3C4CC(C(Br)C4Br)C3C2=O)cc1 (configuration not stated)	inactive
CC1CCCCN1S(=O)(=O)c1ccc(C(=O)Nc2nnc(-c3cccs3)o2)cc1 (configuration not stated)	inactive
COc1ccc(Nc2nnc(C)c3ccccc23)cc1	inactive
CCOC(=O)c1c(C)[nH]c(=S)c(C#N)c1-c1ccccc1	inactive
O=C(c1ccc(OC2CCN(C(=O)c3cccnc3)CC2)cc1)N1CCCCCC1	inactive
O=C(COC(=O)c1ccc(NS(=O)(=O)c2cccs2)cc1O)Nc1ccc(F)cc1	inactive

Structure (SMILES)	fluorescence ratio F(max-min)/F0
Cc1ccc2nc(-c3ccc(NC(=O)c4cccnc4)cc3)oc2c1	inactive
FC(F)(F)c1cc(-c2cccs2)nc(NCc2ccco2)n1	inactive
O=C(Nc1nnc(-c2ccccc2)o1)c1cc(-c2cccs2)nc2ccccc12	inactive
COc1ccc(C2SCCN2S(=O)(=O)c2ccccc2)cc1OC (configuration not stated)	inactive
CN(c1cccc(NC(=O)Nc2ccc(Cl)cc2)c1)S(C)(=O)=O	inactive
N#CC1=C(N)Oc2c(sc3ccccc23)C1c1ccco1 (configuration not stated)	inactive
Cc1cccc(NC(=O)C(C)N2C(=O)C3C4CC(C(Br)C4Br)C3C2=O)c1 (configuration not stated)	94.8 (active)
CCOC(=O)c1c(NC(=O)CSc2cn(CC)c3ccccc23)sc2c1CCC2	inactive
COC(=O)c1ccc(C2C3=C(Nc4nnnn42)c2ccccc2OC3)cc1 (configuration not stated)	inactive
CCN(CC)c1ccc2oc(=O)c(C)nc2c1	inactive
CC(C)CNc1ncnc2c1cnn2Cc1ccc(Cl)cc1	inactive
CN1C(CC(=O)Nc2ccc(Br)cc2)c2ccccc2CC1(C)C (configuration not stated)	inactive
CC(=O)N1c2ccc(S(=O)(=O)N3CCCC(C(=O)Nc4cccc(Cl)c4)C3)cc2CC1C (configuration not stated)	inactive
C=CCNC(=O)c1cc(-c2ccccc2O)on1	inactive
CCS(=O)(=O)c1ccc2c(c1)N(S(=O)(=O)c1ccccc1)CC(C(=O)O)O2 (configuration not stated)	inactive
CCOC(=O)C1=C(O)CSC1=Nc1cccc(Cl)c1	inactive
Cc1cccc(Cn2cnc3c(N)c(C)c(C)cc32)c1	inactive
CCNC(=O)c1c(O)c2cccc3c2n(c1=O)CC3	inactive
CCSc1nsc(NC(=O)Nc2cccc(C(C)=O)c2)n1	inactive
Cc1cccn2c(=O)c(/C=C3\SC(=S)N(CC(C)C)C3=O)c(NCCCOC(C)C)nc12	inactive
COC(=O)Cn1c(O)c(N=NC(=O)OC)c2ccccc21	inactive
CC(Oc1ccc2ccccc2c1)C(=O)NNC(=S)NC(=O)c1ccco1 (configuration not stated)	inactive
O=C(C1CCN(S(=O)(=O)c2cnc[nH]2)CC1)N1CCN(Cc2ccc3c(c2)OCO3)CC1	inactive
Cc1occc1C(=O)Nc1nnc(-c2ccncc2)s1	inactive

Structure (SMILES)	fluorescence ratio F(max-min)/F0
COC(=O)c1c(NC(=O)CN(c2ccc(C)c(C)c2)S(C)(=O)=O)sc2c1CCCC2	inactive
CCc1nnc(NC(=O)CSc2nc3c(c(=O)n2-c2ccccc2OC)SCC3)s1	inactive
COc1ccc(OC)c(Nc2nc3ccccc3n3cnnc23)c1	inactive
O=C(Nc1ccccc1N1CCOCC1)c1csc2c1CCCC2	inactive
CCOc1ccc(C(=O)NC2CCN(S(=O)(=O)CC)CC2)cc1	inactive
CCOC(=O)c1cn(Cc2cccc(C)c2)nn1	inactive
COCCCNC(=O)C1CCN(c2ccc(N3CCOCC3)nn2)CC1	inactive
CCc1cc2c(SCC(=O)Nc3ncc(Cl)c(C)c3Cl)ncnc2s1	inactive
COc1ccc(S(=O)(=O)N2CCOCC2)c(C)c1C	inactive
Cc1nn(C(=O)c2ccoc2C)c(N)c1-c1ccccc1	inactive
Cc1cc(C)n(CCNC(=O)CC2C(=O)NCCN2Cc2ccc(C)o2)n1 (configuration not stated)	inactive
NC(=O)c1c(Nc2nc3c(F)cccc3s2)sc2c1CCCC2	inactive
CCCCC(=O)Nc1ccc2c(c1)C(=O)NC2=O	inactive
CCN(C(=O)CSc1nnc2ccccn12)C1CCS(=O)(=O)C1 (configuration not stated)	inactive
Cc1nn(-c2ccccc2)c(C)c1NC(=O)COc1ccc(Cl)cc1Cl	inactive
CN(C)CCn1c(=S)[nH]c2ccc(Cl)cc2c1=O	inactive
O=C(COC(=O)C1CCN(S(=O)(=O)c2ccc3c(c2)OCCO3)CC1)Nc1ccccc1OC(F)F	inactive
CCOCc1nnc(NC(=O)CCC2CCCCC2)s1	inactive
CC1CCN(S(=O)(=O)c2nnc(NC(=O)COc3ccccc3F)s2)CC1	inactive
Cc1ccc2nc(-c3ccc(NC(=O)CN(C)S(=O)(=O)c4ccccc4)cc3)sc2c1	inactive
CC(C)NC(=S)Nc1cccc2cnccc12	inactive
Cc1nccn1CCC1CCCCN1C(=O)CCc1nnc(-c2ccsc2)o1 (configuration not stated)	inactive
C=CCSc1nc(Cc2ccc(Cl)cc2)nc2ccccc12	inactive
CCOC(=O)C1=C(O)/C(=C/c2cc(C)n(-c3ccccc3)c2C)N=C1C	inactive
